Measurements taken from PubChem BioAssay (NCATS).
Where “and” joins values, the source holds several entries; their conditions need not be identical. Identical values can stand only once. Inconclusive results are not listed. Entries that show only a call come without a potency. Calls of active or inactive are those of the source. The call rests on the fitted dose curve.
Potency means the concentration at half of the fitted maximal effect.

Assay: Cytotoxicity counterscreen for inhibitors of SARS-CoV-2 cell entry (AID 1645845); further: nearly all actives have a fitted effect of over 50% in size
Conditions: cell viability (SARS-CoV-2 entry assay cells); series mostly up to 57.1 µM
Outline: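 ATP-content luminescence (ATPLite 1step, 15 min RT) read after 48 h compound exposure of Expi293F cells stably expressing human ACE2; normalized to cells-only wells and media-only wells.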
In the case of `C/C=C/C(=O)N(CC)c1ccccc1C`, the Potency is reported as “inactive”. For `CCCN(CCC)C(=O)C(CCC(=O)O)NC(=O)c1ccccc1` (stereo unspecified), the Potency was “inactive”. In the case of `CC(=O)OCC(=O)[C@@]12N=C(C)O[C@@H]1C[C@H]1[C@@H]3CCC4=CC(=O)C=C[C@]4(C)[C@H]3[C@@H](O)C[C@@]12C`, the Potency is reported as “inactive”. In the case of `OC[C@H]1O[C@@H](O[C@@H]2[C@@H](CO)O[C@](O)(CO)[C@H]2O)[C@H](O)[C@@H](O)[C@H]1O`, the Potency is reported as “inactive”. For `CCNC(=O)NCCCOc1cccc(CN2CCCCC2)c1`, the Potency was “inactive”. In the case of `C[C@]12CC[C@@H]3c4ccc(O)cc4CC[C@H]3[C@@H]1CCC2=O`, the Potency is reported as “inactive”. For `CC(C)C(=O)Nc1cccc(C2CN3CCSC3=N2)c1` (stereo unspecified), the Potency was “inactive”. For `COc1ccc2[nH]c(S(=O)Cc3ncc(C)c(OC)c3C)nc2n1` (stereo unspecified), the Potency was “inactive”. In the case of `Cc1nnc(C(=O)NC(C)(C)c2nc(C(=O)NCc3ccc(F)cc3)c(O)c(=O)n2C)o1`, the Potency is reported as “inactive”. In the case of `CC(=O)/C=C/C=C1/C2CCC(C2)C1(C)C` (stereo unspecified), the Potency is reported as “inactive”. In the case of `O=c1oc2c(O)c(O)cc3c(=O)oc4c(O)c(O)cc1c4c23`, the Potency is reported as “inactive”. In the case of `CCCN(CCC)C(=O)C(CCC(=O)OCCCN1CCN(CCOC(=O)Cc2c(C)n(C(=O)c3ccc(Cl)cc3)c3ccc(OC)cc23)CC1)NC(=O)c1ccccc1` (stereo unspecified), the Potency is reported as “inactive”. With `C[N+]1(CC2COC(c3ccccc3)(c3ccccc3)O2)CCCCC1` (stereo unspecified) the Potency was “inactive”. For `O=C(O)c1cccc(-c2noc(-c3ccccc3F)n2)c1`, the Potency was 6.31 µM (active). In the case of `C[C@]12C=CC(=O)C=C1CC[C@H]1[C@@H]3C[C@@H](O)[C@](O)(C(=O)CO)[C@@]3(C)C[C@H](O)[C@@]12F`, the Potency is reported as “inactive”. For `NC(N)=NC(=O)c1nc(Cl)c(N)nc1N`, the Potency was “inactive”. With `CN1CC(=O)N2[C@H](c3ccc4c(c3)OCO4)c3[nH]c4ccccc4c3C[C@@H]2C1=O` the Potency was “inactive”. In the case of `CC[C@H](NC(C)C)[C@H](O)c1ccc(O)c2[nH]c(=O)ccc12`, the Potency is reported as “inactive”. In the case of `C#CC1(O)CC[C@H]2[C@@H]3CCC4=CCCC[C@@H]4[C@H]3CC[C@@]21C` (stereo partly specified), the Potency is reported as “inactive”. For `CN1C(=O)CC(c2ccccc2)C1=O` (stereo unspecified), the Potency was “inactive”.

Assay: Primary qHTS to identify inhibitors of SARS-CoV-2 cell entry (AID 1645846); further: nearly all actives have a fitted effect of over 45% in size
Conditions: SARS-CoV-2 pseudovirus cell entry assay, luminescence; activity change, negative = inhibition: at 57.1 µM (top of the series) unless noted; series mostly up to 57.1 µM
Outline: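 Entry measured by luciferase signal 48 h after adding SARS-CoV-2-S pseudotyped MLV particles to HEK293-ACE2 cells preincubated 1 h with compounds. Normalisation: bald particles and spike particles.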
For `CC(=O)N(CC(O)CN(C(C)=O)c1c(I)c(C(=O)NCC(O)CO)c(I)c(C(=O)NCC(O)CO)c1I)c1c(I)c(C(=O)NCC(O)CO)c(I)c(C(=O)NCC(O)CO)c1I` (stereo unspecified), the Potency was “inactive”. In the case of `N=C(N)c1ccc2cc(OC(=O)c3ccc(N=C(N)N)cc3)ccc2c1`, the Potency is reported as “inactive” and the activity change, negative = inhibition is reported as -3.1%. For `CCCCNc1cc(C(=O)O)cc(S(N)(=O)=O)c1Oc1ccccc1`, the Potency was “inactive” and the activity change, negative = inhibition was -16.4%. `CCN(CC)CCNC(C(=O)OCCC(C)C)c1ccccc1` (stereo unspecified) showed an activity change, negative = inhibition of -14.1%. With `C#C[C@]1(O)CC[C@H]2[C@@H]3[C@H](C)CC4=C(CCC(=O)C4)[C@H]3CC[C@@]21C` the Potency was “inactive” and the activity change, negative = inhibition was -14.1%. With `O=C(O)C(=O)Nc1cccc(-c2nn[nH]n2)c1` the Potency was “inactive” and the activity change, negative = inhibition was -0.181%. For `Nc1nc2ncc(CNc3ccc(C(=O)N[C@@H](CCC(=O)O)C(=O)O)cc3)nc2c(=O)[nH]1`, the Potency was “inactive”. With `CCCc1cc(C(N)=S)ccn1` the Potency was “inactive” and the activity change, negative = inhibition was -4.59%. In the case of `O=S(=O)(c1cccc2cnccc12)N1CCCNCC1`, the Potency is reported as “inactive” and the activity change, negative = inhibition is reported as -0.418%. For `NCCc1cnc[nH]1`, the Potency was “inactive” and the activity change, negative = inhibition was 0.209%. With `c1ccc([C@H]2CN3CCSC3=N2)cc1` the Potency was “inactive” and the activity change, negative = inhibition was -16.1%. For `CC(C)(Oc1ccc(CCNC(=O)c2ccc(Cl)cc2)cc1)C(=O)O`, the Potency was “inactive”. With `NS(=O)(=O)c1ccc(N2CCCCS2(=O)=O)cc1` the Potency was “inactive”. With `CCCCC(=O)O[C@]1(C(=O)CO)CC[C@H]2[C@@H]3CCC4=CC(=O)CC[C@]4(C)[C@H]3[C@@H](O)C[C@@]21C` the Potency was “inactive”. `CCN1CCCC(OC(=O)C(c2ccccc2)c2ccccc2)C1` (stereo unspecified) gave an activity change, negative = inhibition of -0.255%. In the case of `CCN1C(=O)c2ccccc2C1Nc1ccc(OCCN2CCCCC2)cc1` (stereo unspecified), the activity change, negative = inhibition is reported as 0.117%. `NCCNC(=O)c1ccc(Cl)cn1` showed an activity change, negative = inhibition of -12.8%. `O=S1(=O)OC(c2ccc(O)cc2)(c2ccc(O)cc2)c2ccccc21` gave an activity change, negative = inhibition of 4.87%. With `C/C=C/C(=O)N(CC)c1ccccc1C` the Potency was “inactive” and the activity change, negative = inhibition was -9.15%. In the case of `CCCN(CCC)C(=O)C(CCC(=O)O)NC(=O)c1ccccc1` (stereo unspecified), the Potency is reported as “inactive” and the activity change, negative = inhibition is reported as 2.74%. In the case of `CC(=O)OCC(=O)[C@@]12N=C(C)O[C@@H]1C[C@H]1[C@@H]3CCC4=CC(=O)C=C[C@]4(C)[C@H]3[C@@H](O)C[C@@]12C`, the Potency is reported as “inactive” and the activity change, negative = inhibition is reported as -14%. With `OC[C@H]1O[C@@H](O[C@@H]2[C@@H](CO)O[C@](O)(CO)[C@H]2O)[C@H](O)[C@@H](O)[C@H]1O` the Potency was “inactive” and the activity change, negative = inhibition was -4.13%. In the case of `CCNC(=O)NCCCOc1cccc(CN2CCCCC2)c1`, the Potency is reported as “inactive”. With `C[C@]12CC[C@@H]3c4ccc(O)cc4CC[C@H]3[C@@H]1CCC2=O` the Potency was “inactive”. `CC(C)C(=O)Nc1cccc(C2CN3CCSC3=N2)c1` (stereo unspecified) showed an activity change, negative = inhibition of -6.4%. With `COc1ccc2[nH]c(S(=O)Cc3ncc(C)c(OC)c3C)nc2n1` (stereo unspecified) the Potency was “inactive” and the activity change, negative = inhibition was -10.1%. In the case of `Cc1nnc(C(=O)NC(C)(C)c2nc(C(=O)NCc3ccc(F)cc3)c(O)c(=O)n2C)o1`, the activity change, negative = inhibition is reported as -86.5% and -69.6%. `CC(=O)/C=C/C=C1/C2CCC(C2)C1(C)C` (stereo unspecified) showed an activity change, negative = inhibition of -3.44%. In the case of `O=c1oc2c(O)c(O)cc3c(=O)oc4c(O)c(O)cc1c4c23`, the Potency is reported as “inactive” and the activity change, negative = inhibition is reported as -5.97% [at 27.1 µM]. In the case of `CCCN(CCC)C(=O)C(CCC(=O)OCCCN1CCN(CCOC(=O)Cc2c(C)n(C(=O)c3ccc(Cl)cc3)c3ccc(OC)cc23)CC1)NC(=O)c1ccccc1` (stereo unspecified), the Potency is reported as 28.2 µM (active). Molecule `C[N+]1(CC2COC(c3ccccc3)(c3ccccc3)O2)CCCCC1` (stereo unspecified) has an activity change, negative = inhibition of 1.26% [at 27.1 µM]. For `O=C(O)c1cccc(-c2noc(-c3ccccc3F)n2)c1`, the Potency was “inactive” and the activity change, negative = inhibition was -78%. In the case of `C[C@]12C=CC(=O)C=C1CC[C@H]1[C@@H]3C[C@@H](O)[C@](O)(C(=O)CO)[C@@]3(C)C[C@H](O)[C@@]12F`, the activity change, negative = inhibition is reported as 4.58%. In the case of `NC(N)=NC(=O)c1nc(Cl)c(N)nc1N`, the Potency is reported as “inactive” and the activity change, negative = inhibition is reported as -0.658% [at 114 µM]. For `CN1CC(=O)N2[C@H](c3ccc4c(c3)OCO4)c3[nH]c4ccccc4c3C[C@@H]2C1=O`, the Potency was “inactive” and the activity change, negative = inhibition was -9.6%. For `CC[C@H](NC(C)C)[C@H](O)c1ccc(O)c2[nH]c(=O)ccc12`, the Potency was “inactive” and the activity change, negative = inhibition was 1.27%. With `C#CC1(O)CC[C@H]2[C@@H]3CCC4=CCCC[C@@H]4[C@H]3CC[C@@]21C` (stereo partly specified) the Potency was “inactive”. `CN1C(=O)CC(c2ccccc2)C1=O` (stereo unspecified) showed an activity change, negative = inhibition of -27.2%.
